Screening data (PubChem)
D1 antagonist: blocks dopamine activation of the human D1 receptor; HEK293 TREx D1 cells, calcium flux, dopamine EC80; stronger effect = lower value; activity change, negative = inhibition, % at 10 µM; hit rate 3.2% among 360,000; AID 504652; in the data active = activity change below about -30%; also: % is scaled to controls: 0 for no effect and ±100 for the full control effect
Target sequence (P21728 whole entry, looked up): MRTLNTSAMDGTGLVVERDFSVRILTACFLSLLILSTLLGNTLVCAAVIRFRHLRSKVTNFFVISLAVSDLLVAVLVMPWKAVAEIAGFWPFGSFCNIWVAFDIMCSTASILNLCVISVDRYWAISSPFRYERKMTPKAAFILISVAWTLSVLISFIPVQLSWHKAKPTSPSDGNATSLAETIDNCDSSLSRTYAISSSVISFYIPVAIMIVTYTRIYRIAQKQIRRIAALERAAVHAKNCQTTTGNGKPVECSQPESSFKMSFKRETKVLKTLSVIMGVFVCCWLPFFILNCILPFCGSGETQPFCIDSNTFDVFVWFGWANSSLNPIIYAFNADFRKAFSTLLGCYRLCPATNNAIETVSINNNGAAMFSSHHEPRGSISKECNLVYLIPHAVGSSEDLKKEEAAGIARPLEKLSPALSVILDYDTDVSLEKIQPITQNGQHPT
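Antagonism measured as reduced calcium response to an EC80 dopamine addition following 180 s compound pre-read; cells were inducible HEK293 Trex D1 plated overnight at 30 C, read kinetically at 1 cycle/sec.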
D1 agonist: agonists of human D1 dopamine receptor; P21728; HEK293 T-REx D1 cells, calcium flux, agonist mode; activation, % at 2 µM; hit rate 1% among 360,000; in the data active = activation above about 30%; also: 0% is about no effect
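Agonism was scored from calcium flux recorded over 180 s (1 read/s) after pintool compound addition, following a 10-cycle baseline. Cells were inducible force-coupled HEK293 TREx D1, plated overnight at 30 C and loaded with no-wash calcium dye.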
TRHR agonist-1: activates the human TRH receptor; P34981; TRHR cells, calcium flux fluo-8, FDSS agonist mode; activation, % at 2 µM; hit rate 0.18% among 360,000; in the data active = activation above about 30%; also: 0% is about no effect
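In this calcium-flux screen, cells bearing human TRHR are dye-loaded with fluo-8, baselined for 10 cycles, then exposed to library compounds; positive kinetic calcium responses during the agonist phase mark hits, with TRH as control.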
D1 PAM: human D1 dopamine receptor positive modulation; P21728; HEK293 TREx D1 cells, calcium flux, dopamine EC20 potentiation; potentiation, % at 10 µM; hit rate 0.036% among 360,000; in the data active = potentiation above about 30%; also: 0% is about no effect
GRP78 ERSR act: ER stress response induction in glioma. Potency, µM, for the others: at the top dose activation, most hits filed as activators. AID 602332. U87-MG GRP78 promoter luciferase reporter, 16 h. hit rate 0.02% among 420,000; also: potency is read from the fitted curve at half-maximal effect; series mostly up to about 76 µM; % of control where 0% means no effect; nearly all actives have a fitted effect of over 35% in size
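Stably transfected U87-MG glioma cells carrying a GRP78-based luciferase sensor; 16 h compound incubation. Luminescence end-point read 10 min after Bright-Glo addition at room temperature.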
TRHR enhancer-1: TRH receptor (human) allosteric enhancement; P34981; TRHR cells, fluo-8 calcium fluorescence, EC20 TRH enhancement; enhancement, % at 2 µM; hit rate 0.66% among 360,000; AID 493056; in the data active = enhancement above about 30%; also: 0% is about no effect
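TRHR-expressing cells loaded with fluo-8 calcium dye were read kinetically (ex 480/em 530) during compound addition, then stimulated with an EC20 of TRH (10 nM final). Enhancement of the Gq-mediated intracellular calcium response was scored.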
TRHR enhancer-2: confirmation of human TRH receptor allosteric enhancers; shares compounds with TRHR enhancer-1; activity change, negative = inhibition, % at 46.1 µM; 970 tested, under 10 active; TRH receptor cell assay, enhancer confirmation qHTS;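 also: compound effect scored on response to added TRH at EC20 of 10 nM; 0% is about no effect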
TRHR agonist-2: confirmation of human TRH receptor agonists | AID 493078 | shares compounds with TRHR enhancer-1 | hit rate 8% among 970 | Potency, µM (highest dose often 46.1 µM), for the others: at the highest dose activation, usual class: activators | TRHR-expressing cells, agonist activation read-out; also: potency is read from the fitted curve at half-maximal effect; 0% is about no effect; nearly all actives have a fitted effect of over 75% in size
* marks the source's active call; other numbers are inactive results; ? = inconclusive; . = not tested or not shown. Rows were chosen to be rich in hits. Some 4% of all compounds tested hit in one or more screens of this group. Unless noted, calls follow the shape of the dose curve; as a rule, active = well fitted curve in the direction sought with a large enough effect; inconclusive = small, poorly fitted or top-dose-only effect, or another doubt; inactive = no such curve, though single readings can be large; an effect the other way counts as inactive or inconclusive.

SMILES	D1 antagonist	D1 agonist	TRHR agonist-1	D1 PAM	GRP78 ERSR act	TRHR enhancer-1	TRHR enhancer-2	TRHR agonist-2
CC1CCCN(S(=O)(=O)c2ccc(NC(=O)CCN3C(=O)c4ccccc4C3=O)cc2)C1 (stereo not given)	4	-1	38*	0	-4%	-4	-2	0%
COC(=O)C/C=C\[C@@H](C)[C@@H](/C=N\O[C@@H](C)c1cc(-c2c(C)cc(C)cc2C)no1)OC	.	.	.	.	-5%	.	.	.
CCOC(=O)C1CCCN(C(=O)/C(=C/c2ccco2)NC(=O)c2ccccc2)C1 (stereo not given)	4	6	3	-7	-1%	2	.	.
COc1ccccc1N1CCN(CC(O)COc2c(OC)cccc2OC)CC1 (stereo not given)	-19	2	-1	-9	-4%	-2	.	.
O=C1/C(=C/c2ccc(O)cc2)SC(=S)N1CC1CCCO1 (stereo not given)	-3	49*	39*	0	13%	16	-6	?
COc1cccc(NC(=S)N(Cc2ccccn2)Cc2ccccc2Cl)c1	-24	3	0	-4	-1%	43*	-5	2%
CN1CCN(c2ccc(-c3cc(O)c4ncccc4c3)cc2)CC1	1	6	0	-2	.	-1	.	.
O=C(NN1C(=O)C2C3C=CC(O3)C2C1=O)c1cccc(Br)c1 (stereo not given)	.	0	-1	-1	2%	-5	.	.
COc1ccc(-c2nc3cc(C)ccn3c2NC(=O)c2c(F)cccc2Cl)cc1	12	3	2	3	-1%	56*	?	5%
O=C(CSCc1ccco1)N1CCc2ccccc21	10	-1	-1	-3	-2%	2	.	.
Cc1cccc2c1-c1sc(C(=O)NCCc3ccc(Cl)cc3)cc1CO2	0	1	0	-5	-5%	-7	.	.
O=C(Nc1nccs1)[C@@H]1CC=C[C@@H]2CCN(Cc3ccc(Cl)c(Cl)c3)C(=O)[C@@H]21	.	.	.	.	-3%	.	.	.
O=C(CCC1N=C2c3ccccc3N=C(SCc3cccc(Cl)c3)N2C1=O)NCc1ccco1 (stereo not given)	3	2	0	-7	-6%	49*	-6	?
Clc1ccc(OCCNCCc2ccccc2)cc1	-18	25	1	-10	-1%	43*	9	9%
CN(C)c1ccc(/C=N/NC(=O)Cn2nnc3ccccc32)cc1	7	1	29	0	0%	2	?	1%
COc1ccc2c(C#N)c3ccccn3c2c1	-16	18	10	-6	-4%	47*	-10	?
C(=C\n1nnc2ccccc21)/c1ccccn1	-26	0	0	-5	-8%	-3	.	.
Cc1c(C(=O)N2CCC(C)CC2)sc2ncnc(N(C)c3ccccc3)c12	9	1	-1	0	-8%	4	.	.
O=C(CN1CCN(Cc2ccccc2F)C1=O)NCCc1ccc(Cl)cc1	-9	2	0	.	-3%	-2	.	.
CC(C)[C@H](NC(=O)c1c(F)cccc1F)C(=O)OCC(=O)NC(=O)NC1CCCC1	3	3	-1	0	-1%	55*	-3	0%
COc1ccc(C(C)=O)cc1COC(=O)Cc1cc(OC)c(OC)c(OC)c1	-4	7	29	-4	-2%	-3	-4	-1%
Cc1ccc2c(NC(=O)c3ccco3)cccc2n1	-4	1	0	6	-1%	42*	-1	0%
C[N+]1(CC(=O)c2ccc3ccccc3c2)CCOCC1	.	.	.	.	-3%	.	.	.
CN(c1ccc(C(=O)Nc2cccnc2)cc1)S(=O)(=O)c1ccccc1	-6	0	0	-3	0%	6	.	.
COC(=O)C1=C(C)N(Cc2ccccc2)[C@]23O[C@](C(=O)OC)(C(=O)N2C1c1ccccc1)C1C(=O)N(C)C(=O)C13 (stereo not given in full)	.	.	.	.	-3%	.	.	.
SMILES	D1 antagonist	D1 agonist	TRHR agonist-1	D1 PAM	GRP78 ERSR act	TRHR enhancer-1	TRHR enhancer-2	TRHR agonist-2
CCCOC(=O)Nc1nc2ccccc2o1	2	9	3	-3	-7%	-3	.	.
O=S(=O)(Nc1cnc2ccccc2c1)N1CCCCCC1	13	4	1	-6	2%	48*	2	4%
CCN(CC)C(=O)c1sc2nc(-c3cccs3)cc(-c3ccc(Cl)cc3)c2c1N	-21	55*	28	12	-1%	0	-2	18µM*
O=C(CNC(=O)C(c1ccccc1)c1ccccc1)OCC(=O)c1cccc2ccccc12	.	.	.	.	0%	.	.	.
Cc1c2ccccc2nc2c(F)c(NCCO)c(F)c(F)c12	5	29	37*	-5	4%	11	8	16µM*
CC(NC(=O)C1CCOCC1)c1nnc2n1CCN(Cc1ccc(F)cc1)CC2 (stereo not given)	.	.	.	.	3%	.	.	.
COc1ccc(Br)cc1C(=O)Nc1ccc(C(=O)NCC(C)C)cc1	5	2	-2	-8	4%	46*	10	1%
CS(=O)(=O)N1CCN(c2ccc(NC(=S)NC(=O)c3cccs3)cc2)CC1	2	6	-1	-8	0%	44*	-5	0%
S=c1ccss1	.	.	.	.	-3%	.	.	.
O=C1CC2(CCN(C(=O)c3c(F)cccc3F)CC2)Oc2ccccc21	0	3	1	-4	-2%	13	.	.
COc1ccc2nc(-c3ccccn3)[nH]c2c1	-2	2	0	-4	-7%	46*	-3	2%
COc1ccccc1CNC(=O)N1CCN(S(=O)(=O)c2ccc(C)cc2)CC1	-9	5	-1	7	-5%	42*	-9	-1%
COc1ccccc1N(CC(=O)NCc1cccnc1)S(C)(=O)=O	20	1	0	-1	-3%	48*	8	1%
C=CCNC(=S)Nc1ccccc1-c1nnc2n1CCCCC2	3	0	0	-3	-4%	-2	.	.
Cc1ccc(CCNC(=O)CCS(=O)(=O)c2ccc(Br)cc2)cc1	21	0	0	-2	-5%	-5	.	.
CC(=O)c1cc(NC(=O)c2ccc(C)cc2)c(=O)oc1/C=C/N(C)C	15	34*	29	0	-3%	-1	4	21µM*
Cc1ccc(CNC(=O)c2cccc3c2C(=O)c2ccc(N4CCCCC4)cc2S3(=O)=O)cc1	17	97*	36*	5	2%	12	-6	21µM*
